{"source": "the supplement of paper PMC10849652", "note": "The full data set covers some 8,800 targets. This sample favours those with a hit. About 0.5% of all pairs of compound and target were hits."}
{"compound": "C1=CC=C(C=C1)[C@H](COC2=CC3=C(C=C2)NC(=O)N3)NC(=O)C4=CC=CN(C4=O)CC5=CC(=C(C=C5)F)F", "test": "log2 fold change, soluble protein after heating vs DMSO (PISA); higher = thermal stabilisation; K562 lysate, 10 uM; active = over 0.2 and 3.5 SD of the protein, either way, in both replicates (recomputed)", "summary_of_the_method": "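Log-two fold change in thermal stability relative to solvent controls is reported from duplicates. For each sample, crude K562 extract from dounce-homogenised pellets in PBS pH 7.4 with 1 mM MgCl2, at 1 mg/mL protein, was treated with 10 μM compound for 30 min. Aliquots heated for 3 min across 48°C-58°C were pooled, brought to 0.5% NP-40 at 4°C and cleared at 21,000xg for 90 min. The supernatant was quantified by TMTpro 16plex LC-MS/MS with channel sums equalised.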"}
{"target": "ATP6V0A2 (UniProt Q9Y487)", "sequence (Q9Y487 whole entry, looked up)": "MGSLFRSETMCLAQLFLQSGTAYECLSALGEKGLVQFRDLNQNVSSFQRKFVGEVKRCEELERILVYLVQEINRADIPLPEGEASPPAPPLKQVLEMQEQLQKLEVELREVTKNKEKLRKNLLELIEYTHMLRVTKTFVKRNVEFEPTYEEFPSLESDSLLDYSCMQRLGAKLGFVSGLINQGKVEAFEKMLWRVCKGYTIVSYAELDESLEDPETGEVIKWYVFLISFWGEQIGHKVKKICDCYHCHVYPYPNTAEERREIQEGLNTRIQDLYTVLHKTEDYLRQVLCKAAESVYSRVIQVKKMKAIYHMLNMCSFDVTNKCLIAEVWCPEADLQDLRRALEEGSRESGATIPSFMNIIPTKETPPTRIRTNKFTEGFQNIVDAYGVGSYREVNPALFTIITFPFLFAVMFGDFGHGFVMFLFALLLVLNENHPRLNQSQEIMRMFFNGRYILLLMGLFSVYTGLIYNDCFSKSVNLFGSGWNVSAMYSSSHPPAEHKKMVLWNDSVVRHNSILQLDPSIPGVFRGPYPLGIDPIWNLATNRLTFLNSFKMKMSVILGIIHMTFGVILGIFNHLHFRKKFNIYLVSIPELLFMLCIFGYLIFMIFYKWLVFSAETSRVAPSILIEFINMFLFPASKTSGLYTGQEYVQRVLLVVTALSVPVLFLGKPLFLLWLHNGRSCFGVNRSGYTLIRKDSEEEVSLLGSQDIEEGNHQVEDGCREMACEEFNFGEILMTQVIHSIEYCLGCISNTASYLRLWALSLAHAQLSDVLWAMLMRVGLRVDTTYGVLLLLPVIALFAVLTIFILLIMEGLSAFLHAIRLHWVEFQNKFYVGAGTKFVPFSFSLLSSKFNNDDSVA", "log2 fold change": "-0.011 (inactive)"}
{"target": "CASP9 (UniProt P55211)", "log2 fold change": "0.041 (inactive)"}
{"target": "CCDC25 (UniProt Q86WR0)", "sequence (Q86WR0 whole entry, looked up)": "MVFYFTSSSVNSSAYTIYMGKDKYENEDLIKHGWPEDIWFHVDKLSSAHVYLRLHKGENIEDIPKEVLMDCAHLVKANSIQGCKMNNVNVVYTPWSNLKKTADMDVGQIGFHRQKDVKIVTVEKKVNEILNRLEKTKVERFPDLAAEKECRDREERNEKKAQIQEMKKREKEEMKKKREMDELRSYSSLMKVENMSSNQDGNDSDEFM", "log2 fold change": "0.008 (inactive)"}
{"target": "ATP5PF isoform 2 (UniProt P18859)", "log2 fold change": "0.085 (inactive)"}
{"target": "ATG4A (UniProt Q8WYN0)", "sequence (Q8WYN0 whole entry, looked up)": "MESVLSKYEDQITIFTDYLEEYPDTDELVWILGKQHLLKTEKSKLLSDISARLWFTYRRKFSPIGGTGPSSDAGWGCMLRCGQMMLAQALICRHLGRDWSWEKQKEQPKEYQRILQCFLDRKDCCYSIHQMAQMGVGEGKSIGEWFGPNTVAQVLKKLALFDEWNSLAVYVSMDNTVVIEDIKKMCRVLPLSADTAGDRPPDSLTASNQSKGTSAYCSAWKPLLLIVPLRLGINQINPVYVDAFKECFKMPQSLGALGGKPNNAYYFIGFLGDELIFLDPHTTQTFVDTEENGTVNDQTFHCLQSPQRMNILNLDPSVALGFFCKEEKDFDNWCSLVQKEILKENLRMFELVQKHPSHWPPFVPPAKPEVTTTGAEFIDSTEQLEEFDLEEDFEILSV", "log2 fold change": "0.008 (inactive)"}
{"target": "CARD9 (UniProt Q9H257)", "sequence (Q9H257 whole entry, looked up)": "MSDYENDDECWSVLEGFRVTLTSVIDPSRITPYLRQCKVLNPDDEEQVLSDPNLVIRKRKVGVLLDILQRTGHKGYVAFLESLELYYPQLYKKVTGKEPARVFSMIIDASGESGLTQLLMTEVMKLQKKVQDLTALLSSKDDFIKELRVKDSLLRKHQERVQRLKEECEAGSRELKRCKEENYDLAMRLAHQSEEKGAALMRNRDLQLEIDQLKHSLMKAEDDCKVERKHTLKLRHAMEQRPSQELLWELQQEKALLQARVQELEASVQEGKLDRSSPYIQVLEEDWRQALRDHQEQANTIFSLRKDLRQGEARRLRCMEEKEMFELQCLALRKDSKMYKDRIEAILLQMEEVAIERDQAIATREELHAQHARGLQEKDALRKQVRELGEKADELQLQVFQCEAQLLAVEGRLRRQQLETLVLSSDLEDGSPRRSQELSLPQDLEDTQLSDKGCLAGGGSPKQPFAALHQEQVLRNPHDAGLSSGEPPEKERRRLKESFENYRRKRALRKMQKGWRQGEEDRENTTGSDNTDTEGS", "log2 fold change": "-0.039 (inactive)"}
{"target": "CAMKK2 (UniProt Q96RR4)", "sequence (Q96RR4 whole entry, looked up)": "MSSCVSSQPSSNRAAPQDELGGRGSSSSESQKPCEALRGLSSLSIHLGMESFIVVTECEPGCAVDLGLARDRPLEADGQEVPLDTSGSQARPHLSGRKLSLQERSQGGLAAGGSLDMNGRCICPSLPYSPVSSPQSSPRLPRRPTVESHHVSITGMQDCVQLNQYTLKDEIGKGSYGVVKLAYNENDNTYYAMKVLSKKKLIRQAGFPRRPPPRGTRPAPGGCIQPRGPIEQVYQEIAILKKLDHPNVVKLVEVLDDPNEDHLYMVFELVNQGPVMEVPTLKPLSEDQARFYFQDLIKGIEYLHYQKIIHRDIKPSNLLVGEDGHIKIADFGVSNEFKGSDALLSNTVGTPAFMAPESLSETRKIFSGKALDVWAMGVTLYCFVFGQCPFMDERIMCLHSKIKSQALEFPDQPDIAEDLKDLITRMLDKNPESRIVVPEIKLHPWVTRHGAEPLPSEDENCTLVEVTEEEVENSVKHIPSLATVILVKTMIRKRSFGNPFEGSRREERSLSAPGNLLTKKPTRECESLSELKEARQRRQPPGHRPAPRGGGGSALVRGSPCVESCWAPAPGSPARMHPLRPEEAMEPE", "log2 fold change": "0.002 (inactive)"}
{"target": "CDC25C (UniProt P30307)", "sequence (P30307 whole entry, looked up)": "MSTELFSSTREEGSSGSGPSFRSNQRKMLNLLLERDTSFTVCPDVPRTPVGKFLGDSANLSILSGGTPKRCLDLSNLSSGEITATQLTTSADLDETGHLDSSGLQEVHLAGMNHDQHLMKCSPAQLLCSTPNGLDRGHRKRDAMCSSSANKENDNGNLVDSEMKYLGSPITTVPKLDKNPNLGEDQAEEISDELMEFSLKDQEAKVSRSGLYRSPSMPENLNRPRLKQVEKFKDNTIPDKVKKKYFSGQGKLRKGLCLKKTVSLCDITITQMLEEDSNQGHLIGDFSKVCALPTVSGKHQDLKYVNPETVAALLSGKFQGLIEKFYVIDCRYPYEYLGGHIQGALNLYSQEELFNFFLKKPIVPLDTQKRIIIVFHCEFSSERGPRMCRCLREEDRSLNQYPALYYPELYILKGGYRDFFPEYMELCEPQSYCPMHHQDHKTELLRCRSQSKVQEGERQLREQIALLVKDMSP", "log2 fold change": "0.018 (inactive)"}
{"target": "CHCHD2 (UniProt Q9Y6H1)", "sequence (Q9Y6H1 whole entry, looked up)": "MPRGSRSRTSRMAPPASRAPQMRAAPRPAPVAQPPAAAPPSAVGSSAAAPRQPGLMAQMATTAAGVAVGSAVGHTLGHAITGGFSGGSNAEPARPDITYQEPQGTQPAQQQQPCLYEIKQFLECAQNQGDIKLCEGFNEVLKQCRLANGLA", "log2 fold change": "-0.123 (inactive)"}
{"target": "CASP3 (UniProt P42574)", "log2 fold change": "0.051 (inactive)"}
{"target": "CDK5 (UniProt Q00535)", "sequence (Q00535 whole entry, looked up)": "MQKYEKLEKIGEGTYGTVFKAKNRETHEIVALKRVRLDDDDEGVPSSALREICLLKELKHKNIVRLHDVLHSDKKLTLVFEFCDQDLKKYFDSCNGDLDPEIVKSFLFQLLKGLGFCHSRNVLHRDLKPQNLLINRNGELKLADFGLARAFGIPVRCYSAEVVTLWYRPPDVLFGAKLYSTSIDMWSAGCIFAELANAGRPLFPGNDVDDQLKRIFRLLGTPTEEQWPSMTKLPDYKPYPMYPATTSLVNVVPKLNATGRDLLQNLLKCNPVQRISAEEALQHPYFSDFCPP", "log2 fold change": "-0.01 (inactive)"}
{"target": "CARS isoform 3 (UniProt P49589)", "log2 fold change": "-0.026 (inactive)"}
{"target": "C18orf25 isoform 2 (UniProt Q96B23)", "sequence (Q96B23 whole entry, looked up)": "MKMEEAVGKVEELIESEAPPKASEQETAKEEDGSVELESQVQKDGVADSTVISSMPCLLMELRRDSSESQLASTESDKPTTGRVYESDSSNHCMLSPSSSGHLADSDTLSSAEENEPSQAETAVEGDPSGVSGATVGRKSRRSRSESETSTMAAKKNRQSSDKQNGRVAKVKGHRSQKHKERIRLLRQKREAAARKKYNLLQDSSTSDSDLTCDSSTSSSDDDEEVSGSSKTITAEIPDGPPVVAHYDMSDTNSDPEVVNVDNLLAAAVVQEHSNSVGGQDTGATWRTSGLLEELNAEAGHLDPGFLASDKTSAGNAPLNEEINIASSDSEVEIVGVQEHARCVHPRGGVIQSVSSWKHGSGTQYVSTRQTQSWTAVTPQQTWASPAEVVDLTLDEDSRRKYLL", "log2 fold change": "-0.005 (inactive)"}
{"target": "BRD3 (UniProt Q15059)", "log2 fold change": "0.027 (inactive)"}
{"target": "CDK11B (UniProt P21127)", "log2 fold change": "-0.035 (inactive)"}
{"target": "CAPN15 (UniProt O75808)", "log2 fold change": "-0.047 (inactive)"}
{"target": "CASP6 (UniProt P55212)", "sequence (P55212 whole entry, looked up)": "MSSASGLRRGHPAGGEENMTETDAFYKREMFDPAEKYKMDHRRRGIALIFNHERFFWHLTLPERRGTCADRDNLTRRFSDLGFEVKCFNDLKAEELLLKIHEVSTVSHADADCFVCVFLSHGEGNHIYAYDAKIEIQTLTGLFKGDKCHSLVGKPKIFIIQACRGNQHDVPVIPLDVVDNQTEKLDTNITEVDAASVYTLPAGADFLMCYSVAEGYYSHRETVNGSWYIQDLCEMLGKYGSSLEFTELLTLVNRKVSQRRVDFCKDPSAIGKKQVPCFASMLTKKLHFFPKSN", "log2 fold change": "0.004 (inactive)"}
{"target": "CDK2 (UniProt P24941)", "log2 fold change": "0.006 (inactive)"}
{"target": "CHAF1A (UniProt Q13111)", "log2 fold change": "-0.099 (inactive)"}
{"target": "BOLA2 (UniProt Q9H3K6)", "log2 fold change": "-0.052 (inactive)"}
{"target": "ATG7 (UniProt O95352)", "sequence (O95352 whole entry, looked up)": "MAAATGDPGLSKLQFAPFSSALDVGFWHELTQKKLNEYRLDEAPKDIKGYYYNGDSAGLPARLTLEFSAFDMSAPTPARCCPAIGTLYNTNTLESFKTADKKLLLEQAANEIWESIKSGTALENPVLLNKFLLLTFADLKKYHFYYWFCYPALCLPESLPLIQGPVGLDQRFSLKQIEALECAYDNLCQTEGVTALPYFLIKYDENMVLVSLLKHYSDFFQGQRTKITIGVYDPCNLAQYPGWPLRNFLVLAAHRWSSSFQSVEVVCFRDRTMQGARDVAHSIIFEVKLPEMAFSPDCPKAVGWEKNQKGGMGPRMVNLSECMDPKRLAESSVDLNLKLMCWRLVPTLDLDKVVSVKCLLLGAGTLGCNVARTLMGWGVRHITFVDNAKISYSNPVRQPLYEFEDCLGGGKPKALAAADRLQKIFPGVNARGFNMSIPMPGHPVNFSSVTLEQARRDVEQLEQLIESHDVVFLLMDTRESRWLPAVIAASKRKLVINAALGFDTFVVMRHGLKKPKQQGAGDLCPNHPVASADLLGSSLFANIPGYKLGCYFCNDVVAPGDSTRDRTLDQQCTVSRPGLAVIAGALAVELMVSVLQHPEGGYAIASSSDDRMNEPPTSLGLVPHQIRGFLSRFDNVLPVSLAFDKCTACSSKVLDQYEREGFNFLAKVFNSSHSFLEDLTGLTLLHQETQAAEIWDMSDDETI", "log2 fold change": "0.014 (inactive)"}
{"target": "BORCS5 (UniProt Q969J3)", "log2 fold change": "-0.12 (inactive)"}
{"target": "C19orf54 (UniProt Q5BKX5)", "log2 fold change": "0.04 (inactive)"}
